High-throughput results from PubChem.
BRCA1 expr act = activators of BRCA1 expression; actives 1.1% (n = 380,000); AID 624202; Potency, µM (highest dose often 46.1 µM), without a hit: top-dose activation, hits mostly activators; MCF7-BRCA1-FFLuc reporter, luminescence, 48 h; response scale: scaled: vehicle 0%, 10 µM genistein 100%; further: nearly all actives have a fitted effect of over 80% in size
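First, MCF7-BRCA1-FFLuc cells (2000/well) attach for 2 h; next, compounds are pin-added and incubated 48 h at 37 °C; finally, luciferase reagent is added and luminescence read after 15 min.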
ERG-DNA inh = inhibitors of human ERG Ets domain-DNA interaction. P11308. fluorescence polarization, His-ERG Ets domain / labelled DNA. Potency, µM (doses to about 76.9 µM), for inactives: at the top dose FP activity, negative = inhibition, actives largely listed as inhibitors. actives 0.028% (n = 370,000); active means well fitted inhibition curve with a large enough effect in the polarisation, with a control signal flat; inconclusive means small, poorly fitted or top-dose-only effect, or effect the other way, or a change in a side signal; inactive means no such curve, though single readings can be large or run the other way; the % refers to the polarisation;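 further: polarization taken with two DNA probes labelled with fluorescein and Texas red; % of control where 0% means no effect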
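His-tagged ERG Ets domain (1 uM in the protein solution; 300mM KCl, 50mM Tris-HCl, 1mM EDTA, 1mM DTT, pH 7.5) received compound, then a probe mix of 5 nM fluorescein-DNA and 100nM Texas-615-DNA. Fluorescence polarization was read for both dyes.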
Anesthetic bind = binds horse apoferritin like a general anesthetic; P02791; apoferritin/1-aminoanthracene competitive binding, fluorescence; Potency, µM (highest dose often 77.5 µM), inactives show at the top dose activity change, negative = displacement, most hits filed as inhibitors; actives 0.074% (n = 350,000); AID 485281; further: on the % scale 0 is the no-effect control and ±100 the full control effect; nearly all actives have a fitted effect of over 20% in size
Target sequence (P02791 2-175 limits assumed): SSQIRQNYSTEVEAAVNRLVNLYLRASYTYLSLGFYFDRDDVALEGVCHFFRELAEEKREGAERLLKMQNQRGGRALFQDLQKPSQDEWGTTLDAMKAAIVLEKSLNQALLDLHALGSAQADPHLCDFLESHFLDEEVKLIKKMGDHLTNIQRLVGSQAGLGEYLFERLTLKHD
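Read-out: endpoint 1-AMA fluorescence, excitation 380 nm and emission 535 nm, after compounds sit 10 min at room temperature with 10 uM horse-spleen apoferritin in 50% saturated 1-AMA/PBS. Values come from four-parameter Hill fits.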
RGS12 GoLoco inh = RGS12 GoLoco-Gai1 interaction inhibition; Potency, µM (highest dose often 61.6 µM), inactives show top-dose activity, negative = inhibition, actives largely listed as inhibitors; actives 0.44% (n = 230,000); Gai1:RGS12 GoLoco peptide FP, rhodamine, 10 min; active means well fitted inhibition curve with a large enough effect, not every such curve was filed as active; inactive means no such curve, though single readings can be large or run the other way; further: on the % scale 0 is the no-effect control and ±100 the full control effect; nearly all actives have a fitted effect of over 30% in size
Target sequence (P63096 whole entry, looked up): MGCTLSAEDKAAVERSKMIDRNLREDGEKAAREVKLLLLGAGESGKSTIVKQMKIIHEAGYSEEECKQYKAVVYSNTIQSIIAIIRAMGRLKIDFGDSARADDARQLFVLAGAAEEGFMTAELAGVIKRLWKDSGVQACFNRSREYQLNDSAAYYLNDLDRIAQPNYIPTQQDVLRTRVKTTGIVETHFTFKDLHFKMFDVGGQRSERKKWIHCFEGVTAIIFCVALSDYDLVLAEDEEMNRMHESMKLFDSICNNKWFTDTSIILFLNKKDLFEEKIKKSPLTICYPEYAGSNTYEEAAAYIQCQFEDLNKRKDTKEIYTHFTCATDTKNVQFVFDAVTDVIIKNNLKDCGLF
The depositor's hits bear a star; ? = inconclusive; / = not tested or not shown; ! = not active in a repeat; [ ] = another dose, or the depositor's remark. Compounds with a hit are over-represented: about 1.2% of the library has one in this group of screens. Unless noted, the call rests on the fitted dose curve; in most records, active means well fitted curve in the direction sought with a large enough effect; inconclusive means small, poorly fitted or top-dose-only effect, or another doubt; inactive means no such curve, though single readings can be large; an effect the other way counts as inactive or inconclusive. Potency means the concentration at half of the fitted maximal effect.

SMILES	BRCA1 expr act	ERG-DNA inh	Anesthetic bind	RGS12 GoLoco inh
COc1ccc(-c2csc(NC(=O)c3c(OC)cccc3OC)n2)cc1	-5.7%	10.5%	35.6%	/
COc1ccc(C(=S)NCS(=O)(=O)c2ccc(C)cc2)cc1	6.2%	1.9%	?	-15.9%
CN1CCc2c(c3cnc4cc(Cl)ccc4c3n2C)C1	10.7%	/	/	/
O=C(/C=C/c1ccccc1)Nc1ccc(Br)cn1	1.41µM*	2.2%	0.4%	-6.2%
O=C(Nc1cc(C(F)(F)F)cc(C(F)(F)F)c1)c1cc(Cl)ccc1O	/	/	-5.3%	/
O=C(NCCc1c[nH]c2ccccc12)c1ccc(F)cc1F	3.98µM*	-5.4%	-9.3%	/
CCN1c2ccccc2N(C)C1(C)c1ccccc1 (stereo not given)	-91.2%	-25.0%	-6.4%	8.91µM*
NC1=C(O)C(=O)[C@H](c2c[nH]c3ccc(OCc4ccccc4)cc23)O1	/	/	/	0.5%[14.2 µM]
CC(C)CCNC(=O)CCn1c(=O)c2cccn2c2cccnc21	/	-2.8%	-15.0%	/
CC(C)=CNNC(=O)c1ccc(O)cc1	24.7%	/	/	/
O=C1OC(c2ccccc2)=C/C1=C/N1CCOCC1	12.6µM*	/	-8.2%	7.6%
CCOC(=O)C(=O)/C(C#N)=C/Nc1ccccc1	0.8%	19.0%	-16.6%	2.2%
O=C(Nc1cnc2ccccn2c1=O)c1ccc(F)cc1	?	-1.6%	4.0%	3.3%
COc1ccc(-c2cc(C(F)(F)F)nc(-n3cncn3)n2)cc1	-3.9%	-4.9%	31.6µM*	-6.6%
Cc1ccc2cc3c(N)c4c(C)ccc(C)c4nc3nc2c1	-31.7%	-7.8%	-11.7%	17.8µM*
CSc1nsc(/C=C/Nc2ccc(F)cc2)c1C#N	-34.7%	20.8%	-6.5%	29.4%
Oc1cc2cc(-c3csc(-c4ccc(F)cc4)n3)cc3c2n1CCC3	12.6µM*	/	/	/
O=C(/C=C/C=C/c1ccc2c(c1)OCO2)N1CCCCC1	8.91µM*	0.5%	-7.9%	126.2%
N=C1N(c2ccccc2)C(=S)C(=Nc2ccccc2)N1c1ccccc1	-12.4%	2.3%	/	/
C=CCc1cccc(C2NC(C(=O)O)CCC2C)c1 (stereo not given)	/	/	1.9%[15.3 µM]	/
CCOc1ccc(/C=C/c2cc[n+](C)c3ccccc23)cc1OCC	6.4%	/	/	/
COc1ccccc1C(=O)Nc1ccc2c(c1)nc(CCNC(C)=O)n2C	10µM*	-3.3%	4.2%	-1.7%
O=C(c1cc(-c2ccccc2O)on1)N1CCc2ccccc2C1	10µM*	-1.3%	?	4.0%
CCOc1ccc(NC(=O)c2cnccn2)cc1	2.5%	6.6%	1.1%	3.6%
CCCNC(=O)Cn1sc2nc(C)cc(C)c2c1=O	-18.7%	-5.0%	-5.2%	7.94µM*
SMILES	BRCA1 expr act	ERG-DNA inh	Anesthetic bind	RGS12 GoLoco inh
CN(C)CCN(C(=O)c1cccs1)c1nc2cc3c(cc2s1)OCCO3	11.2µM*	-8.2%	-6.3%	/
C(=C\c1ccnc2ccccc12)/c1ccccc1	-41.3%	/	/	/
CCC(=O)NCCc1nc2cc(NC(=O)c3cccc([N+](=O)[O-])c3)ccc2n1C	3.16µM*	15.7%	5.0%	/
CNC(=S)N/N=C(\C)c1ccc(N2CCOCC2)cc1	8.91µM*	8.1%	-10.9%	7.3%
CCn1ccc(C(=O)Nc2ccccc2Cl)n1	3.16µM*	-12.7%	-8.4%	4.6%
CN(C)CCN(C(=O)C1CCCCC1)c1nc2cc3c(cc2s1)OCCO3	11.2µM*	/	/	/
CCC(=O)c1ccc(OCC(=O)NC2CCCC2)cc1	21.9%	2.8%[15.4 µM]	/	/
CC(C)c1nnc(NC(=O)COc2ccc3c(c2)OCO3)s1	11.2µM*	2.9%	0.5%	/
CCc1ccc(NCc2cc3cc4c(cc3n(CC(=O)Nc3ccc(Cl)cc3)c2=O)OCO4)cc1	1.1%	6.5%	-6.4%	/
CCn1c(CSc2nnc(-c3cccnc3)n2-c2ccccc2C)nc2cc(C(=O)O)ccc21	/	/	5.1%	3.16µM*
Cc1cccc(OCCC(=O)NO)c1	-3.6%	/	/	/
COc1cccc2c1C(=O)c1c(O)c3c(c(O)c1C2=O)CC(O)(C(C)=O)CC3OC1CC(O)C(O)C(C)O1 (stereo not given)	-69.0%	2.51µM*	/	/
O=C1OC2(c3ccc(O)cc3Oc3cc(O)ccc32)c2ccccc21	/	/	849.9%	0.794µM*
COc1ccc(OCC(=O)NCCc2c[nH]c3ccccc23)cc1	-25.2%	44.0%	-13.6%	22.8%
CN(CCc1ccccc1)C(=O)c1cc(COc2ccc(F)cc2Cl)on1	12.6µM*	9.7%	-17.0%	/
Clc1ccc(Cc2nnc(-c3ccccc3Br)o2)cc1	14.1µM*	-1.0%	-2.9%	9.0%
O=C(NC1CCCCC1)c1cc(-c2ccc(O)cc2)on1	?	13.8%	2.0%	/
C/C(=N\NC(=O)c1ccccc1)c1ccccc1F	?	-5.8%	-6.7%	1.9%
CC(Oc1ccccc1)C(=O)Nc1ccccc1C(=O)OCc1cc(=O)n2nc(C(C)C)sc2n1 (stereo not given)	/	0.1%	2.9%	/
COC1=CC(=O)C=C(OC)C1=O	-50.1%	-1.7%	1.7%	20µM*
Oc1ccc(/C=N/n2c(COc3ccccc3)n[nH]c2=S)c(O)c1	-7.1%	-2.7%	-2.4%	/
COc1ccccc1/C=C/c1cnccn1	-13.4%	/	/	/
CC1(C)CC(=O)c2c(Cc3ccccc3)noc2C1	23.4%	-6.0%	?	3.0%
COc1ccc(NC(=O)Nc2ccc3[nH]ccc3c2)cc1	3.16µM*	-4.8%	/	/
N#Cc1c(N2CCSCC2)nsc1-c1ccccc1Cl	11.2µM*	-0.3%	-12.4%	/
CC(C)(C)c1csc(NC(=O)c2ccc(Br)o2)n1	10µM*	-0.1%	?	/
CCn1cnc2cc(NCc3ccccc3Cl)ccc21	?	0.7%	-15.7%	/
CCN(c1cccc(C)c1)c1ncnc2nc[nH]c12	30.1%	-3.2%	5.8%	7.0%
COc1cc(O)c(C(=O)/C=C/c2ccccc2)c(OC)c1	-27.6%	13.7%	-10.4%	25.1µM*!
